# Sampled rows, rich in hits. Any-hit rate of the full collection: about 1.5%.
# ALOX12 inh = Primary qHTS assay for inhibitors of human arachidonate 12S-lipoxygenase (ALOX12): Round 2; Potency, µM (series often up to 108 µM), for the others: at the top dose activity change, negative = inhibition, most hits filed as inhibitors; actives 1.1% (n = 580,000); purified 12hLO, xylenol orange hydroperoxide absorbance; further: potency means the concentration at half of the fitted maximal effect; on the % scale 0 is the no-effect control and ±100 the full control effect
# Target sequence (P18054 whole entry, looked up): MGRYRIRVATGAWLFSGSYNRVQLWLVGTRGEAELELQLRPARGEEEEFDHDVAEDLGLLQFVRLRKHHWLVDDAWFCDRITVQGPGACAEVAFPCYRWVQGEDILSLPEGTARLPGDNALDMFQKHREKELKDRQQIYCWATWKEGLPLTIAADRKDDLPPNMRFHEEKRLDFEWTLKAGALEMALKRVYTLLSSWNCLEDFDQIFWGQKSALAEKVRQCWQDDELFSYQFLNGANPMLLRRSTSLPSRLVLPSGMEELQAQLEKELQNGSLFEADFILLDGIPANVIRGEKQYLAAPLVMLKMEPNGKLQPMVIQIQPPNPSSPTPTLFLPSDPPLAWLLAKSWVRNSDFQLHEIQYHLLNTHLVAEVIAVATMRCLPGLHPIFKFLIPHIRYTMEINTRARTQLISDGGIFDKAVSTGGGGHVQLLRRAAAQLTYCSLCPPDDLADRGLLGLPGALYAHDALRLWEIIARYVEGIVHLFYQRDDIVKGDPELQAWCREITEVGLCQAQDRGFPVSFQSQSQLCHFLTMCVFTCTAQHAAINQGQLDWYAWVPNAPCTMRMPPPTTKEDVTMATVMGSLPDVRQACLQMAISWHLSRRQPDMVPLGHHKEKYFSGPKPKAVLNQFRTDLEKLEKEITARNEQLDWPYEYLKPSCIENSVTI
#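 Purified human 12hLO at 150 nM in 25 mM Hepes, 0.01% Triton X-100, pH 7.0, preincubated 15 min at room temperature with compound. Reaction started with 40 uM arachidonic acid, 30 min at room temperature. Hydroperoxide measured by Fe-xylenol orange, 573/405 nm absorbance ratio.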
# Integrin act MD = qHTS for Activators of Integrin-Mediated Alleviation for Muscular Dystrophy; actives 0.064% (n = 350,000); alpha7betagal myoblasts, beta-gal FDG fluorescence, 48 h; Potency, µM (series often up to 38.3 µM), for inactives: top-dose activation, most hits filed as activators;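 further: potency means the concentration at half of the fitted maximal effect; 100% = response of the positive control SU9516; nearly all actives have a fitted effect of over 60% in size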
#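 alpha7betagal+/- myoblasts (passage 13, 250/well) treated 48 h at 37C with compounds at 1:260 dilution of DMSO stock. Lysed, then beta-galactosidase activity read as FDG fluorescence (ex 480/em 540) after 30 min, with pre-read for autofluorescence.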
# IL-2 act = qHTS of IL-2 Activators; IL-2 activation reporter assay, cell-based qHTS; stimulated with anti-CD3/CD4/CD28 beads; in transgenic mouse T cells; activation, % (series mostly up to about 46 µM); actives 0.065% (n = 360,000); in the data active means activation above about 50%; inconclusive means mostly about 30% to 49%; further: 0% is about no effect
#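 EGFP and DsRed fluorescence is measured by plate cytometry in unstimulated transgenic mouse T cells exposed to compound for 60 minutes, then stimulated 18 hours at 37 degrees C with anti-CD3/anti-CD4 beads plus anti-CD28.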
# Nrf2 activator = qHTS of Nrf2 Activators; AREc32 ARE-luciferase reporter (MCF7-derived line), luminescence, 24 h; Potency, µM (series often up to 46.1 µM), without a hit: at the highest dose activation, usual class: activators; actives 0.31% (n = 410,000); AID 624171, 2012; further: potency means the concentration at half of the fitted maximal effect; % of control where 0% means no effect; nearly all actives have a fitted effect of over 65% in size
#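 Luciferase luminescence (Steady-Glo, 30 min at room temperature) served as the read-out of ARE activation in AREc32 cells treated with compounds for 24 hr at 37 deg C.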
# uPA surface inh = qHTS for Inhibitors of Cell Surface uPA Generation; cell surface uPA generation assay, qHTS; Potency, µM (series often up to 38.3 µM), for the others: top-dose activity change, negative = inhibition, actives largely listed as inhibitors; actives 0.31% (n = 330,000); AID 540303, 2011; active means well fitted inhibition curve with a large enough effect; inconclusive means small, poorly fitted or top-dose-only effect; inactive means no such curve, though single readings can be large or run the other way; tested in mouse RAW 264.7 cells; further: potency means the concentration at half of the fitted maximal effect; on the % scale 0 is the no-effect control and ±100 the full control effect; nearly all actives have a fitted effect of over 55% in size
# Numbers without * were called inactive; u = inconclusive; x = no result given; ! = repeats disagree; [ ] = another dose, or the depositor's remark. Unless noted, the call rests on the fitted dose curve; in most records, active means well fitted curve in the direction sought with a large enough effect; inconclusive means small, poorly fitted or top-dose-only effect, or another doubt; inactive means no such curve, though single readings can be large; an effect the other way counts as inactive or inconclusive.
SMILES,ALOX12 inh,Integrin act MD,IL-2 act,Nrf2 activator,uPA surface inh
COc1ccc(C(=O)/C=C/c2ccc(N3CCCCC3)c([N+](=O)[O-])c2)c(OC)c1,7%,-55%,-1,13µM*,-5%
O=c1[nH]cnc2c1sc1nc(-c3ccccc3)c3c(c12)CCCC3,-1%,0%,-3,-1%,3%
Cn1c(=O)c2c(nc(NCCO)n2Cc2ccc(Cl)cc2Cl)n(C)c1=O,-5%,x,x,x,x
NC(=O)c1c(NC(=O)c2ccc(F)cc2)sc2c1CCC2,18µM*,u,-2,9%,-2%
CCOC(=O)Cc1csc(NC(=S)NC(=O)c2ccc(F)cc2)n1,0%,24%,-6,-2%,-1%
NS(=O)(=O)c1ccc(NC(=O)/C=C/c2ccccc2[N+](=O)[O-])cc1,0%,-5%,1,u,-1%
Cc1ccc(S(=O)(=O)CCCS(=O)(=O)c2ccc(C)cc2)cc1,-23%,20%,1,-1%,4%
O=C(NC1CCCCC1)C(c1cccc2ccccc12)n1c(=O)c(-c2ccco2)nc2ccccc21 (configuration not stated),18µM*,x,0,x,x
Cn1c(=O)c2c(nc(Nc3cccc(Cl)c3)n2CC(=O)O)n(C)c1=O,40%,x,x,x,x
COc1ccccc1C(=O)N1CCC(C(NC(=O)c2ccccc2C)C(=O)N2CCCC2)CC1 (configuration not stated),41%,x,x,x,x
Cn1nc(-c2ccc(N3CCCCC3)c([N+](=O)[O-])c2)c2ccccc2c1=O,-3%,x,x,x,x
COc1ccc(-n2nc([N+](=O)[O-])c(=NCCCN3CCCC3=O)n2O)cc1,-1%,-13%,-1,0%,11µM*
Clc1ccc(OCc2nc(-c3ccccn3)no2)c(Br)c1,8%,-21%,-3,-3%,3.5µM*
COc1cccc(CN2CCNC(=O)C2CC(=O)NCc2ccon2)c1OC (configuration not stated),44%,x,x,x,x
c1ccc2c(-c3ccn[nH]3)cccc2c1,25µM*,x,x,x,x
CCOc1cc(NC(=S)NCC2CCCO2)c(OCC)cc1NC(=O)c1ccccc1C (configuration not stated),-32%,-5%,0,0%,5%
COc1ccc(S(=O)(=O)NC(c2ccc(F)cc2)c2cccs2)cc1NC(C)=O (configuration not stated),29%,x,x,x,x
COc1ccc(-c2[nH]ncc2CNC(=O)C(c2ccccc2F)N(C)C)cc1 (configuration not stated),42%,x,x,x,x
O=C(NC1CCN(c2cc(C(F)(F)F)ncn2)CC1)c1ccccc1,45µM*,x,x,x,x
CC(C)(C)OC(=O)NCCCCCNC(=O)c1[nH]cnc1C(=O)Nc1ccc(Cl)cc1,-4%,-43%,-4,-4%,6.3µM*
Cc1cccc(COc2ccc(CNC(=O)c3nccnc3N)cc2)c1,48%,x,x,x,x
Clc1ccc(-n2cnnn2)cc1,-15%,40%,0,0%,-8%
CC1(C)Nc2ccc(O)cc2-c2c1ssc2=S,45µM*,-46%,0,u,9%
CCc1cc(C(N)=O)sc1C,-2%,x,x,x,x
Cc1c(F)cccc1NC(=O)N1CCC(Oc2ncccc2C(=O)N2CCOCC2)C1 (configuration not stated),-13%,x,x,x,x
SMILES,ALOX12 inh,Integrin act MD,IL-2 act,Nrf2 activator,uPA surface inh
COc1ccc(Cl)cc1Nc1nc(N)c(C(=O)c2cc(C)ccc2C)s1,-23%,x,x,x,x
CNc1nc(-c2ccc(NC(C)=O)cc2F)cs1,32µM*,x,x,x,x
CCOCCCNC(=O)c1nnn2cc(-c3ccccc3)[nH]c(=O)c12,18µM*,x,x,x,x
CC(C)N1CCC(CNC(=O)CCc2c[nH]c3ccccc23)C1 (configuration not stated),9%,x,x,x,x
C=CCn1c(CCc2cc(C(C)(C)C)c(O)c(C(C)(C)C)c2)n[nH]c1=S,35µM*,-14%,-5,5%,4%
Cc1cccnc1NC(=S)NC(=O)c1cccs1,u,-38%,0,10µM*,x
N/C(=N\OC(=O)/C=C/c1ccccc1Cl)c1ccccn1,-7%,-24%,-3,22%,3.5µM*
CSCC[C@H](NC(=O)Cc1ccc(N2CCCC2=O)cc1)c1nc2ccccc2[nH]1,7%,x,x,x,x
C/C(=N/Nc1ccccc1)c1ccc(Cl)s1,5µM*,x,x,x,x
C=CCN(Cc1cccc(OCC)c1)C(=O)CC1CNCCO1 (configuration not stated),-6%,x,x,x,x
CCC(C)(NC(=O)CNC(=O)c1ccccc1)C(=O)NC1CCCC1 (configuration not stated),-2%,x,x,x,x
CCOC(=O)c1sc(Nc2ccccc2Cl)nc1C,28µM*,-17%,-1,11%,-24%
Cn1nc(C(=O)OCC(=O)NC(C)(C)C)c2ccccc2c1=O,-1%,x,x,x,x
COc1cc2ccccc2cc1C(=O)N1CCN(C(C)=O)CC1,11%,19%,0,0%,-4%
Cn1ccc(C(=O)N2CC3ON=C(C(=O)NCc4ccc(F)cc4)C3C2)n1 (configuration not stated),4%[6.33 µM],x,x,x,x
CCCCC1=CC2=CC(=O)C(C)(OC(=O)CC)C(=O)C2=CN1CCOC (configuration not stated),x,32%,-3,0%,7%
O=C(OCC(=O)N1N=C(c2ccc(Cl)cc2)CC1c1ccco1)c1cccnc1 (configuration not stated),-58%,-56%,0,20µM*,u
Cc1c(Cl)cccc1NC(=O)c1cnc(-c2ccccc2)nc1-c1ccncc1,5%,x,x,x,x
O=c1oc(CCO)cc2ccc(C#Cc3ccsc3)cc12,u,-4%,0,2.5µM*,10%
Cc1c(-c2cccc(Cl)c2)nn2c1NC(=O)CC2C(=O)Nc1ccc2c(c1)OCO2 (configuration not stated),-8%,x,x,x,x
Nc1ccccc1SC(CC(=O)c1ccccc1)c1cccc([N+](=O)[O-])c1 (configuration not stated),u,0%,-4,5µM*,x
C/C(=N/Nc1ccc(S(N)(=O)=O)cc1[N+](=O)[O-])c1ccccc1Br,35µM*,x,x,x,x
Cc1ccc(NC(=S)NC(C)CCc2ccccc2)cc1C (configuration not stated),u,12%,-1,3%,-3%
Cc1cccc(N=Nc2c(C)c(C#N)c(O)[nH]c2=O)c1,-10%,11%,-1,3%,-1%
CCNC(=O)N1CCCC1c1noc(CCC(=O)NC2CC2)n1 (configuration not stated),17%,x,x,x,x
SMILES,ALOX12 inh,Integrin act MD,IL-2 act,Nrf2 activator,uPA surface inh
CCc1ccc(CN2C[C@@H]3C(=O)N(CCOC)C(=O)[C@@H]3C2)cc1,15%,x,x,x,x
O=C(c1ccc(F)cc1)N(c1ccccc1F)C(CCc1ccccc1)c1nc2ccccc2[nH]1 (configuration not stated),5µM*,x,x,x,x
CC(=O)Nc1ccc(NC(=O)c2cc(=O)c3cc(C)cc(C)c3o2)cc1,u,11µM*,2,0%,-2%
O=C(COC(=O)c1sc2ccccc2c1Cl)NCC1CCCO1 (configuration not stated),-7%,x,x,x,x
COc1ccc(NC(=O)c2sc3nc(-c4cccnc4)ccc3c2N)cc1OC,-2%,u,94*,-1%,2%
O=C(Nc1cccnc1)Nc1ccc(Br)cc1Cl,16µM*,15%[7.66 µM],-2,0%,0%
CCOC(=O)N1C/C(=C\c2ccccc2)C(=O)/C(=C/c2ccccc2)C1,116%,10%,-4,11µM*,9%

# Source: PubChem (National Center for Advancing Translational Sciences (NCATS))
